PubChem BioAssay (NCATS)
Results filed as inconclusive are left out. Activity calls are given as the source filed them. The call rests on the fitted dose curve; in most records, active means well fitted curve in the direction sought with a large enough effect; inconclusive means small, poorly fitted or top-dose-only effect, or another doubt; inactive means no such curve, though single readings can be large; an effect the other way counts as inactive or inconclusive. Where a SMILES comes first, the peptide text is derived from it. Bridges are numbered along the chain shown (N, C = ends). [ ]: non-standard residue; d: D form. hArg = N=C(N)NCCCC[C@H](N)C(=O)O; Mpa = O=C(O)CCS

Legend:
[1] = qHTS of pediatric cancer cell lines to identify multiple opportunities for drug repurposing: Primary screen for Rh18 cells (AID 1347102); further: nearly all actives have a fitted effect of over 65% in size
Procedure, shortened: (§1)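 Cells (500-1,000/well) in growth media were settled 5 h at 37 degrees C, then given compounds for 48 h. Viability was read as CellTiter-Glo luminescence. Primary runs used MIPE at 11 points (0.78 nM-46 µM) and NPC at 8 points (0.59 nM-46 µM); follow-ups used 11 points.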

[2] = qHTS of pediatric cancer cell lines to identify multiple opportunities for drug repurposing: Primary screen for OHS-50 cells (AID 1347103); further: nearly all actives have a fitted effect of over 40% in size
Procedure, shortened: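 Cells (500-1,000/well) rested 5 h, then received compounds for 48 h; metabolically active cells were measured by CellTiter-Glo luminescence. Final concentrations spanned up to 46 µM (MIPE, 11-point) or 0.59 nM-46 µM (NPC, 8-point) in primary screens, 11-point in follow-ups.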

[3] = qHTS of pediatric cancer cell lines to identify multiple opportunities for drug repurposing: Primary screen for RD cells (AID 1347104); further: nearly all actives have a fitted effect of over 55% in size
Procedure, shortened: (§2)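 Phenotypic viability qHTS, 48 h compound exposure, CellTiter-Glo luminescence read-out; multi-concentration dosing so that potency and efficacy derive directly from the primary screen's curves.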

[4] = qHTS of pediatric cancer cell lines to identify multiple opportunities for drug repurposing: Primary screen for MG 63 (6-TG R) cells (AID 1347105); further: nearly all actives have a fitted effect of over 50% in size
Procedure, shortened: as §2

[5] = qHTS of pediatric cancer cell lines to identify multiple opportunities for drug repurposing: Primary screen for control Hh wild type fibroblast cells (AID 1347106);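 further: series mostly up to about 46 µM; a drop in luminescence marks cytotoxicity and a rise apparent proliferation; nearly all actives have a fitted effect of over 55% in size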
Procedure, shortened: as §1

[6] = qHTS of pediatric cancer cell lines to identify multiple opportunities for drug repurposing: Primary screen for Rh30 cells (AID 1347107); further: series mostly up to about 46 µM; nearly all actives have a fitted effect of over 75% in size
Procedure, shortened: as §1

[7] = qHTS of pediatric cancer cell lines to identify multiple opportunities for drug repurposing: Primary screen for Rh41 cells (AID 1347108);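 further: series mostly up to about 46 µM; luminescence drop marks cytotoxic hits; nearly all actives have a fitted effect of over 70% in size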
Procedure, shortened: as §2

Measured: outcome

C[C@@H]1O[C@@H](OC[C@H]2O[C@@H](Oc3c(-c4ccc(O)c(O)c4)oc4cc(O)cc(O)c4c3=O)[C@H](O)[C@@H](O)[C@@H]2O)[C@H](O)[C@H](O)[C@H]1O
inactive: [1] | [2] | [3] | [4] | [5] | [6] | [7]

O=S1(=O)OC(c2ccc(O)cc2)(c2ccc(O)cc2)c2ccccc21
inactive: [1] | [2] | [3] | [4] | [5] | [6] | [7]

OCC(O)CS (configuration not stated)
inactive: [1] | [2] | [3] | [4] | [5] | [6] | [7]

COC(=O)c1ccc(O)cc1
inactive: [1] | [2] | [3] | [4] | [5] | [6] | [7]

CC1(C)[C@@H](OC(=O)CCC(=O)O)CC[C@]2(C)[C@H]3C(=O)C=C4[C@@H]5C[C@@](C)(C(=O)O)CC[C@]5(C)CC[C@@]4(C)[C@]3(C)CC[C@@H]12
inactive: [1] | [2] | [3] | [4] | [5] | [6] | [7]

CC(=O)OCC(COC(C)=O)OC(C)=O
inactive: [1] | [2] | [3] | [4] | [5] | [6] | [7]

CN1CCN(C(=O)C2CCCCC2)CC1
inactive: [1] | [2] | [3] | [4] | [5] | [6]

CC(C)CCOC(=O)c1ccc(N(C)C)cc1
inactive: [1] | [2] | [3] | [4] | [5] | [6]

COc1ccc(O)cc1
inactive: [1] | [2] | [3] | [4] | [5] | [6]

COC(=O)N/N=C/c1c[n+]([O-])c2ccccc2[n+]1[O-]
inactive: [1] | [2] | [3] | [4] | [5] | [6] | [7]

CC(C)CCCC(C)CCCC(C)CCCCC(C)CCCC(C)CCCC(C)C (configuration not stated)
inactive: [1] | [2] | [3] | [4] | [5] | [6]

CC(=O)N[C@@H](CC(C)C)C(=O)O
inactive: [1] | [2] | [3] | [4] | [5] | [6] | [7]

O=C(O)Cn1c(C(=O)Nc2nc(-c3ccccc3Cl)cs2)cc2ccccc21
inactive: [1] | [2] | [3] | [4] | [5] | [6] | [7]

C=CCN1C[C@H](C(=O)N(CCCN(C)C)C(=O)NCC)C[C@@H]2c3cccc4[nH]cc(c34)C[C@H]21
inactive: [1] | [2] | [3] | [4] | [5] | [6]

C[N+](C)(C)CC[N+]1(C)Cc2c(Cl)c(Cl)c(Cl)c(Cl)c2C1
inactive: [1] | [2] | [3] | [4] | [5] | [6]

CC1(c2ccccc2)OC(C(=O)O)=CC1=O (configuration not stated)
inactive: [1] | [2] | [3] | [4] | [5] | [6]

CCCNC(C)(C)COC(=O)c1ccccc1
inactive: [1] | [2] | [3] | [4] | [5] | [6]

NC(=O)c1ccc([N+](=O)[O-])cc1Cl
inactive: [1] | [2] | [3] | [4] | [5] | [6] | [7]

C[C@@H]1CCC[C@H](C)N1
inactive: [1] | [2] | [3] | [4] | [5] | [6] | [7]

CCCCCCCC(=O)OCC(O)CO (configuration not stated)
inactive: [1] | [2] | [3] | [4] | [5] | [6]

Cc1c(C)c2c(c(C)c1OC(=O)c1cccnc1)CC[C@@](C)(CCC[C@H](C)CCC[C@H](C)CCCC(C)C)O2
inactive: [1] | [2] | [3] | [4] | [5] | [6]

Cc1ncc(CO)c(CN)c1O
inactive: [1] | [2] | [3] | [4] | [5] | [6]

Cc1ccsc1C(=CCCN1CCC[C@@H](C(=O)O)C1)c1sccc1C
inactive: [1] | [2] | [3] | [4] | [5] | [6] | [7]

O=c1[nH]c(=O)n([C@H]2C[C@H](O)[C@@H](CO)O2)cc1I
inactive: [1] | [2] | [3] | [4] | [5] | [6]

Cc1ccc(S(=O)(=O)NC(=O)NC2CCCCCCC2)cc1
inactive: [1] | [2] | [3] | [4] | [5] | [6] | [7]

NC(=O)NC1NC(=O)NC1=O (configuration not stated)
inactive: [1] | [2] | [3] | [4] | [5] | [6] | [7]

Nc1ncnc2c1ncn2[C@@H]1O[C@H](COP(=O)(O)O)[C@@H](O)[C@H]1O
inactive: [1] | [2] | [3] | [4] | [5] | [6] | [7]

O=C(O)CCCc1ccccc1
inactive: [1] | [2] | [3] | [4] | [5] | [6] | [7]

Cc1c(Cn2ccnc2)c2ccccc2n1CCC(=O)O
inactive: [1] | [2] | [3] | [4] | [5] | [6] | [7]

O=C1C(c2[nH]c3ccccc3c2O)=Nc2ccccc21
inactive: [1] | [2] | [3] | [4] | [5] | [6]

CCN(CC)CCc1nc(-c2ccccc2)no1
inactive: [1] | [2] | [3] | [4] | [5] | [6]

CC(=O)Nc1ccc(OCCOCCOc2ccc(NC(C)=O)cc2)cc1
inactive: [1] | [2] | [3] | [4] | [5] | [6]

CC(=O)OC[C@H]1O[C@@](COC(C)=O)(O[C@H]2O[C@H](COC(C)=O)[C@@H](OC(C)=O)[C@H](OC(C)=O)[C@H]2OC(C)=O)[C@@H](OC(C)=O)[C@@H]1OC(C)=O
inactive: [1] | [2] | [3] | [4] | [5] | [6] | [7]

CC(=O)NCc1c(I)c(NC(C)=O)c(I)c(C(=O)O)c1I
inactive: [1] | [2] | [3] | [4] | [5] | [6]

Cc1c(NC(=O)c2cccnc2)c(=O)n(-c2ccccc2)n1C
inactive: [1] | [2] | [3] | [4] | [5] | [6] | [7]

FC(F)(F)C(Cl)Br (configuration not stated)
inactive: [1] | [2] | [3] | [4] | [5] | [6]

CCN(CC)CC1CCCCN1CC(=O)N1c2ccccc2C(=O)Nc2cccnc21 (configuration not stated)
inactive: [1] | [2] | [3] | [4] | [5] | [6] | [7]

CC(=O)NS(=O)(=O)c1ccc(N)cc1
inactive: [1] | [2] | [3] | [4] | [5] | [6] | [7]

Cn1c([N+](=O)[O-])cnc1COC(N)=O
inactive: [1] | [2] | [3] | [4] | [5] | [6] | [7]

CC1CC(OC(=O)c2ccccc2O)CC(C)(C)C1 (configuration not stated)
inactive: [1] | [2] | [3] | [4] | [5] | [6] | [7]

C=CCSCC1Nc2cc(Cl)c(S(N)(=O)=O)cc2S(=O)(=O)N1 (configuration not stated)
inactive: [1] | [2] | [3] | [4] | [5] | [6] | [7]

CC(C)(C)C(=O)OCOC(=O)[C@@H]1N2C(=O)[C@@H](NC(=O)[C@H](N)c3ccccc3)[C@H]2SC1(C)C
inactive: [1] | [2] | [3] | [4] | [5] | [6] | [7]

Cc1ccc(C(C)C)c(O)c1
inactive: [1] | [2] | [3] | [4] | [5] | [6] | [7]

COC(=O)c1ccccc1C(=O)c1ccc(OCCN2CCCCC2)cc1
inactive: [1] | [2] | [3] | [4] | [5] | [6] | [7]

c1ccc2[nH]ccc2c1
inactive: [1] | [2] | [3] | [4] | [5] | [6] | [7]

COc1ccc(C(=O)NCc2ccc(OCCN(C)C)cc2)cc1OC
inactive: [1] | [2] | [3] | [4] | [5] | [6] | [7]

CCc1cccc(CC)c1NC(=O)CN(CC(=O)O)CC(=O)O
inactive: [1] | [2] | [3] | [4] | [5] | [6] | [7]

NC(=O)[C@@H]1CSSCCC(=O)N[C@@H](CCCCN=C(N)N)C(=O)NCC(=O)N[C@@H](CC(=O)O)C(=O)N[C@@H](Cc2c[nH]c3ccccc23)C(=O)N2CCC[C@H]2C(=O)N1 ([Mpa][hArg]GDWPC-NH2; disulfide 1-7)
inactive: [1] | [2] | [3] | [4] | [5] | [6] | [7]

O=c1[nH]c2cc(C(F)(F)F)c(N3CCOCC3)cc2n(CP(=O)(O)O)c1=O
inactive: [1] | [2] | [3] | [4] | [5] | [6] | [7]

CC(CSC(=O)c1ccccc1)C(=O)N1C[C@@H](Sc2ccccc2)C[C@H]1C(=O)O (some centres not stated)
inactive: [1] | [2] | [3] | [4] | [5] | [6] | [7]

C[C@@H](N)C(=O)O
inactive: [1] | [2] | [3] | [4] | [5] | [6] | [7]

CCS(=O)(=O)CCn1c([N+](=O)[O-])cnc1C
inactive: [1] | [2] | [3] | [4] | [5] | [6] | [7]

NNc1nnc(NN)c2ccccc12
inactive: [1] | [2] | [3] | [4] | [5] | [6] | [7]

Cc1cc(=O)[nH]c(=S)[nH]1
inactive: [1] | [2] | [3] | [4] | [5] | [6] | [7]

Cc1cc(OI)c(C(C)C)cc1-c1cc(C(C)C)c(OI)cc1C
inactive: [1] | [2] | [3] | [4] | [5] | [6] | [7]

OC[C@@H](O)[C@@H](O)[C@H](O)[C@H](O)CO
inactive: [1] | [2] | [3] | [4] | [5] | [6] | [7]

O=C(/C=C/c1ccccc1)OCc1ccccc1
inactive: [1] | [2] | [3] | [4] | [5] | [6] | [7]
